High-throughput results as filed in PubChem.
This is a sample that favours compounds with a hit; in the whole collection about 1.2% have one here.
GC-A act – GC-A stimulated cGMP production enhancers – HEK293 GC-A cells, cGMP TR-FRET, EC30 ANP, primary screen; Atrial natriuretic peptide receptor 1 (Homo sapiens), P16066; 0% at EC30 ANP, 100% saturating ANP; activation, % at 10 µM; hit rate 0.14% among 370,000; AID 1671463, 2021; in the data active = activation above about 40%
PLCb3 inh – human PLC-beta3 inhibitors, primary screen, biochemical, fluorescence; 1-phosphatidylinositol 4,5-bisphosphate phosphodiesterase beta-3 (Homo sapiens), Q01970; AID 720704, 2013; inhibition, % at 12.2 µM; Purified PLC-beta3, fluorogenic substrate; hit rate 0.18% among 370,000; in the data active = inhibition above about 11%;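 note: 0% = median of compound wells on plate and 100% = full blocker control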
PLCg1 inh – PLC-gamma1 enzyme inhibitors, primary screen, biochemical, fluorescence, purified enzyme; 1-phosphatidylinositol 4,5-bisphosphate phosphodiesterase gamma-1 (Homo sapiens), P19174; fluorogenic substrate; inhibition, % at 12.2 µM; hit rate 0.84% among 370,000; AID 720700, 2013
Target sequence (P19174 whole entry, looked up): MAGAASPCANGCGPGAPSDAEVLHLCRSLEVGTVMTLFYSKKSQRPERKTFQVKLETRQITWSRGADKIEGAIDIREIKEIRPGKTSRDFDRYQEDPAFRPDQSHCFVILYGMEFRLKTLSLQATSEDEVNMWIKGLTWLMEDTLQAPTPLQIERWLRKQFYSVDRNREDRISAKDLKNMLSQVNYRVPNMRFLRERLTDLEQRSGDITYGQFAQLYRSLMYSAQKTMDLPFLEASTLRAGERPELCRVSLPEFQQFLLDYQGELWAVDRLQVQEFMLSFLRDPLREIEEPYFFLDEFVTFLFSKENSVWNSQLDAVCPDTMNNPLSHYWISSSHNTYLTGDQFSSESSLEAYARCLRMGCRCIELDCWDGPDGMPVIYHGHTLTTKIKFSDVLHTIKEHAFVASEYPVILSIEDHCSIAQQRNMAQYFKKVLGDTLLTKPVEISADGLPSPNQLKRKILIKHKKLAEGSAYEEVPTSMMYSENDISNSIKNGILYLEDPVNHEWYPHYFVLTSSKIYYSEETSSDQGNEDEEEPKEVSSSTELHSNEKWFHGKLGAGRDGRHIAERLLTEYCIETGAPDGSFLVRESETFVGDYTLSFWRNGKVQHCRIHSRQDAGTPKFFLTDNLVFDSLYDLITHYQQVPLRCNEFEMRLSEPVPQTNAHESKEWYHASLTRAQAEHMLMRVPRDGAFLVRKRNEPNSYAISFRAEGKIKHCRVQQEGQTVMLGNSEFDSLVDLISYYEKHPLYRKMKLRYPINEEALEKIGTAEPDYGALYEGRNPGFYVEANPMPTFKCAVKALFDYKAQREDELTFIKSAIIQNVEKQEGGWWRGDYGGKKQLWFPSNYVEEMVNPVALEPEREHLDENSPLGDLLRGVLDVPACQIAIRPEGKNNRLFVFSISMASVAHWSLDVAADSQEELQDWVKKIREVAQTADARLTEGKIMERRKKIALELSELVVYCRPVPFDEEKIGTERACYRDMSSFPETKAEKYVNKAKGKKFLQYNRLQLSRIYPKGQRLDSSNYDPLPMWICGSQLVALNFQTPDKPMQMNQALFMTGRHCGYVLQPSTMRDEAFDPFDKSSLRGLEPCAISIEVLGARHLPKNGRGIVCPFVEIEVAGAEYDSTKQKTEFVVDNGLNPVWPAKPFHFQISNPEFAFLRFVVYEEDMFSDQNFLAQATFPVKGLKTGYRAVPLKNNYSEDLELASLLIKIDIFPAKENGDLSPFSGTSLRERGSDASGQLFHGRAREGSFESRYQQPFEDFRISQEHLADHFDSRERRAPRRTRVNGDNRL
NPR2 activator – human GC-B receptor activators, primary screen, HEK293 GC-B cells, cGMP TR-FRET, EC30 CNP; Atrial natriuretic peptide receptor 2 (Homo sapiens), P20594; 0% at EC30 CNP, 100% saturating CNP; activation, % at 10 µM; hit rate 0.11% among 370,000; AID 1920062, 2024;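 active = activation at 10 µM reaching about 35% in either raw or pattern-adjusted values, limit read from the data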
PLCg1 ctr – PLC-gamma1 enzyme inhibitors, counter-screen for PLC-beta3 inhibitor project, biochemical, fluorescence | inhibition, % at 12.3 µM | shares compounds with PLCg1 inh | hit rate 3.1% among 3,300 | purified PLC-gamma1, fluorogenic substrate
PLCbeta3 conf – PLC-beta3 inhibitor confirmation, biochemical, fluorescence, purified enzyme | hit rate 1% among 3,300 | inhibition, % at 12.3 µM | fluorogenic substrate fluorescence | shares compounds with PLCg1 inh; in the data active = inhibition above about 11%
Starred values were filed as active, the others as inactive; x = no result given; ! = not active in a repeat. Cut-off read from the data, not from the text of the source, unless noted: active = inhibition above about 9.5%; inactive = the rest.

SMILES	GC-A act	PLCb3 inh	PLCg1 inh	NPR2 activator	PLCg1 ctr	PLCbeta3 conf
COc1ccc([N+](=O)[O-])cc1NS(=O)(=O)c1cc(C(=O)O)ccc1OC	3	-3	9.5*	2	-2	-1
Cc1ccnc(NS(=O)(=O)c2cccc3nsnc23)c1	1	2	9.9*	5	-6	-2
O=C(O)CN1C(=O)C2C3CCC(C3)C2C1=O (stereo not drawn)	1	8	14*	1	-5	-2
CC(=O)c1cccc(NC(=O)C2C3C=CC(C3=C(c3ccccc3)c3ccccc3)C2C(=O)O)c1 (stereo not drawn)	-4	-13	10*	-1	-8	-12
O=C1CN(C(=O)c2ccccc2[N+](=O)[O-])C(c2ccccc2)c2cc(Br)ccc2N1 (stereo not drawn)	-52	-5	9.7*	-25	-3	-9
CC(=O)c1cccc(NC(=O)Nc2ccccc2)c1	1	-2	3	-3	x	x
CN=C1SC(CC(=O)NCCc2ccc(OC)c(OC)c2)C(=O)N1C (stereo not drawn)	-3	13*!	11*!	-2	9.5*	6
COc1ccc(C(=O)CCN2CCCCCC2)cc1	33	4	-2	-15	x	x
CC(C)NC(=O)C1(C)CCN1C/C=C/c1ccccc1 (stereo not drawn)	2	7	12*	1	-8	-6
COCCCNC(=S)Nc1c(C)cc(C)cc1C	0	6	13*	1	-5	-4
O=C(CCN1CCC(c2ccccc2)C1)c1ccc2c(c1)OCCO2 (stereo not drawn)	16	-4	-2	2	x	x
O=C(O)CCC1COc2ccccc2O1 (stereo not drawn)	3	10	11*	2	1	-3
CC(C)C(=O)Nc1cccc(C(=O)NCc2ccc3c(c2)OCO3)c1	3	x	x	0	x	x
C=CCNC(=S)NNC(=O)c1ccc(OCCC)cc1	8	4	3	0	x	x
CCOc1nc(Nc2ccc([N+](=O)[O-])cc2)nc(NC(C)(C)C)n1	0	2	9.8*	0	-3	1
CC(=O)Nc1ccc(S(=O)(=O)N2CCC(NC(=O)C(Cc3cccn3C)NC(C)=O)CC2)cc1 (stereo not drawn)	-2	0	-4	-3	x	x
COc1ccc(COc2cc(-c3cccc(OC)c3)nc3ccc(NC(=O)c4ccc(C)cc4)cc23)cc1	24	-14	-9	26	x	x
Cc1ccc(S(=O)(=O)N2CCOCC2)cc1NC(=O)c1cc2ccccc2oc1=O	2	-3	10*	1	-4	1
CCN1CCN(c2ccc(S(=O)(=O)N3CCOCC3)cc2NC(=O)CC(NC(C)=O)c2ccccc2)CC1 (stereo not drawn)	4	-2	-1	-1	x	x
CC(C)(C)C1CCC(=O)N(CCC#N)CC1 (stereo not drawn)	3	7	11*	3	-4	0
O=C(Nc1nncs1)C12CC3CC(CC(C3)C1)C2	-3	-1	7	0	x	x
O=C(CCN1CCOCC1)c1ccc(Br)cc1	32	-4	2	-6	x	x
O=S1(=O)c2ccc(Br)cc2OC[C@@H](Cc2ccccc2)N1Cc1cn(CC2CCCCC2)nn1	-1	4	10*	8	-4	-1
CCn1c(COc2ccccc2C)nnc1SCC(=O)N1CCC(C)CC1	1	2	-5	0	x	x
O=C(Cn1cc(C(F)(F)F)ccc1=O)OCC(=O)c1ccc[nH]1	1	-2	1	2	x	x
Cc1ccccc1C1CCCN(Cc2nc(CC3CC3)no2)C1 (stereo not drawn)	0	-3	3	5	x	x
CCOc1ccc(C(=O)NCCC2=CCCCC2)cc1OCC	2	5	11*	-3	-5	0
CN(Cc1c(C(=O)N/N=C/c2cc(F)ccc2F)nnn1-c1nonc1N)C1CCCCC1	-4	-4	1	2	x	x
Cc1ccc(OCC(=O)OCc2c(C)noc2C)cc1C	-2	0	15*	-7	-3	0
COCC(=O)N1CCCN(c2nc3c(C)cccc3cc2C#N)CC1	-8	-111	-91	-9	x	x
